Hits are enriched below; roughly 5.9% of the tested compounds scored in any of these assays.
TrxR1 substrate: rat thioredoxin reductase 1 substrate activity; O89049; purified TrxR1 substrate turnover, NADPH consumption readout; Potency, µM (titrated, usually from 114 µM), for inactives: at the top dose activity change, negative = substrate turnover; actives 0.01% (n = 390,000); AID 588456; further: potency means the concentration at half of the fitted maximal effect; nearly all actives have a fitted effect of over 50% in size
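Rat TrxR1, dispensed at 90 nM, was prereduced with 400 uM NADPH (final) for 5 min at ~22 deg C, then incubated with compound 15 min before 400 uM selenite. A first-read NADPH fluorescence drop versus no-compound background flagged substrates.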
RORgamma inh: ROR gamma (mouse) transcription inhibition; Drosophila S2 Gal4-RORgamma UAS-luciferase reporter, 20 h; Potency, µM (series often up to 53.6 µM), for the others: at the highest dose activity change, negative = inhibition, hits mostly inhibitors; actives 5.4% (n = 310,000); further: potency means the concentration at half of the fitted maximal effect; nearly all actives have a fitted effect of over 60% in size
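ROR gamma transcriptional activity was tracked as Gal4-UAS luciferase output in stably transfected Drosophila Schneider cells, with compound added 1 hr before 700 uM copper sulfate induction and a 20 hr ambient-temperature incubation.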
TrxR1 inh: inhibitors of rat thioredoxin reductase 1 | AID 588453 | Potency, µM (highest dose often 114 µM), for inactives: at the highest dose activity change, negative = inhibition, actives largely listed as inhibitors | recombinant rTrxR1, NADPH fluorescence consumption, selenite substrate | actives 1% (n = 390,000) | O89049; further: potency means the concentration at half of the fitted maximal effect; nearly all actives have a fitted effect of over 65% in size
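Rat TrxR1 (90 nM in the dispensed reagent) was pre-reduced with 400 uM NADPH for 5 min at room temperature, then incubated with compound for 15 min. After 400 uM selenite was added, NADPH fluorescence (Ex 340/Em 450 nm) was followed for 8 min.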
VP16 counter: counter-screen for ROR gamma inhibitors: Gal4-VP16 reporter; Potency, µM (highest dose often 53.6 µM), inactives show at the highest dose activity, negative = inhibition, most hits filed as inhibitors; actives 3.5% (n = 310,000); Drosophila S2 Gal4-VP16 UAS-luciferase, luminescence, 20 h; AID 2546;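 further: Gal4-VP16 expression switched on by copper sulfate through the metallothionein promoter; potency means the concentration at half of the fitted maximal effect; nearly all actives have a fitted effect of over 50% in size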
GALK inh: inhibitors of human galactokinase. P51570. Purified GALK, Kinase-Glo residual ATP luminescence. Potency, µM (titrated, usually from 57.5 µM), for the others: top-dose activity change, negative = inhibition, actives largely listed as inhibitors. actives 0.007% (n = 270,000). AID 1868; further: potency means the concentration at half of the fitted maximal effect
Target sequence (P51570 whole entry, looked up): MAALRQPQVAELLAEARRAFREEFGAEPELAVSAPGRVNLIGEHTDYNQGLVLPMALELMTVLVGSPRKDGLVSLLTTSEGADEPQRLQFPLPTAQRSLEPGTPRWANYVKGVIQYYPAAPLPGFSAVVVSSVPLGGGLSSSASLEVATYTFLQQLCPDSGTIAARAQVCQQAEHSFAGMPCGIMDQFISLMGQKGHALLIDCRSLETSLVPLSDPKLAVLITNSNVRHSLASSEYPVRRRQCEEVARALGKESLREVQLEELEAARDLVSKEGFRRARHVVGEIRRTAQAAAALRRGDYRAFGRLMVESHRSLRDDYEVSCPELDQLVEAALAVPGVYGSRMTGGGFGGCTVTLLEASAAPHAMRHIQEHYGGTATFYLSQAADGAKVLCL
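The enzyme phosphorylates galactose (100 uM) using ATP (35 uM); inhibition is detected as higher residual ATP, quantified by bioluminescence after 1 h reaction at room temperature, pH 8.0.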
Coupling enz: inhibits coupling enzyme system, counter-screen for aldolase hits; actives 0.67% (n = 290,000); activity change, negative = inhibition, % at 58.2 µM, hits read low; coupling enzyme system counterscreen, AmpLite Red fluorescence; in the data active means activity change below about -30%
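Coupling enzymes only (glyceraldehyde-3-phosphate) + compound, at 57.5 uM final, 10 min RT; add substrate/coupling/AmpLite Red mix, 20 min RT; fluorescence ex 525/em 598 nm. Actives flag coupling-system interference.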
Active calls of the source: *; [ ] = remark or other dose. Unless noted, the call rests on the fitted dose curve; in most records, active means well fitted curve in the direction sought with a large enough effect; inconclusive means small, poorly fitted or top-dose-only effect, or another doubt; inactive means no such curve, though single readings can be large; an effect the other way counts as inactive or inconclusive. On the % scale 0 is the no-effect control and ±100 the full control effect.

What do the screens show for `O=C(N/N=C/c1ccc2c(c1)OCO2)c1cc(-c2ccncc2)nc2ccccc12`?
TrxR1 substrate: -11%; RORgamma inh: -27%; TrxR1 inh: -3%; VP16 counter: -11%; GALK inh: 2%; Coupling enz: 3

How did O=C(CN1CCN(c2ccccc2F)CC1)Nc1nnc(C(F)(F)F)s1 do in these assays?
TrxR1 substrate: -2%[57.1 µM]; RORgamma inh: inconclusive; TrxR1 inh: 38%[0.0914 µM]; VP16 counter: -6%; GALK inh: 13%; Coupling enz: 2

What do the screens show for `COc1ccc(NC(=S)NCc2ccco2)c(OC)c1`?
TrxR1 substrate: 6%[57.1 µM]; RORgamma inh: 10µM*; TrxR1 inh: -15%[57.1 µM]; VP16 counter: 4%; GALK inh: 1%; Coupling enz: 0

What do the screens show for `COc1ccccc1/C=C/C=C1\Oc2c(ccc(O)c2CN2CCN(CCO)CC2)C1=O`?
TrxR1 substrate: 1%; RORgamma inh: -14%; TrxR1 inh: 25µM*; VP16 counter: -26%; GALK inh: 1%; Coupling enz: -3

What do the screens show for `COc1ccc(-c2nc(CS(=O)CC(=O)NCc3ccc4c(c3)OCO4)c(C)o2)cc1` (stereo not drawn)?
TrxR1 substrate: 7%[57.1 µM]; RORgamma inh: 11µM*; TrxR1 inh: 2%[57.1 µM]; VP16 counter: 4%; GALK inh: 0%; Coupling enz: 2

How did COc1ccc(NC(=O)c2ccccn2)cc1 do in these assays?
TrxR1 substrate: 2%[57.1 µM]; RORgamma inh: 7.9µM*; TrxR1 inh: 9%[57.1 µM]; VP16 counter: 11µM*; GALK inh: 8%; Coupling enz: -3

What do the screens show for `Cc1cc(OCC(=O)OCC(=O)NC2CCCC2)ccc1Cl`?
TrxR1 substrate: -4%; TrxR1 inh: -2%

What do the screens show for `Cc1c(N2C(=O)CSC2=S)c(=O)n(-c2ccccc2)n1C`?
TrxR1 substrate: 3%[57.1 µM]; RORgamma inh: 13µM*; TrxR1 inh: -5%[57.1 µM]; VP16 counter: 1%; GALK inh: 9%; Coupling enz: -3

How did CC(=O)c1ccc(NC(=O)CN2CCN(c3ncccn3)CC2)cc1 do in these assays?
TrxR1 substrate: -6%; RORgamma inh: 12%; TrxR1 inh: -7%; VP16 counter: 5%; GALK inh: 1%; Coupling enz: -55*

Results for Brc1ccc(-c2nc(-c3ccccn3)no2)o1 ?
TrxR1 substrate: 12%[57.1 µM]; RORgamma inh: inconclusive; TrxR1 inh: -3%[57.1 µM]; VP16 counter: 7.1µM*; GALK inh: 5%; Coupling enz: -4

What do the screens show for `Cc1[nH]n(-c2ccc(Br)cc2)c(=O)c1/C=N/NC(=O)c1ccccc1`?
TrxR1 substrate: -8%; RORgamma inh: 0.28µM*; TrxR1 inh: 41%[2.29 µM]; VP16 counter: 0.13µM*; GALK inh: -8%; Coupling enz: -2

What do the screens show for `COc1ccc(NC(=O)c2ccco2)cc1NC(=O)c1ccco1`?
TrxR1 substrate: 19%[57.1 µM]; RORgamma inh: 29%; TrxR1 inh: -11%[57.1 µM]; VP16 counter: 11%; GALK inh: -1%; Coupling enz: -3

What do the screens show for `N#CC(C(=O)C1CCCCC1)c1nc2ccccc2[nH]1` (stereo not drawn)?
TrxR1 substrate: 4%; RORgamma inh: 3.5µM*; TrxR1 inh: 3%; VP16 counter: 7.9µM*; GALK inh: -2%; Coupling enz: -3

How did CC(C)(C)NC(=S)NC1CC1 do in these assays?
TrxR1 substrate: 6%; RORgamma inh: 13µM*; TrxR1 inh: -7%; VP16 counter: inconclusive; GALK inh: 0%; Coupling enz: -1

How did O=C(c1ccc([N+](=O)[O-])cc1)N(Cc1ccc(Br)cc1)N1C(=O)CCCC1=O do in these assays?
TrxR1 substrate: 4%; RORgamma inh: 7%; TrxR1 inh: 18%; VP16 counter: 1%; GALK inh: 1%; Coupling enz: 1

How did COc1ccc(F)cc1S(=O)(=O)NCC(c1ccco1)S(=O)(=O)c1ccc(F)cc1 (stereo not drawn) do in these assays?
TrxR1 substrate: -6%[57.1 µM]; TrxR1 inh: 0.89µM*

How did Cc1ccc2ncc(C(=O)c3ccc(C)c(C)c3)c(S(=O)(=O)c3ccccc3)c2c1 do in these assays?
TrxR1 substrate: 6%; TrxR1 inh: 6%

How did CCOc1ccccc1CNC(=O)c1cnc2sc(N3CCC(C)CC3)nn2c1=O do in these assays?
TrxR1 substrate: 12%[57.1 µM]; TrxR1 inh: 17%[57.1 µM]

How did COc1cccc2sc(Nc3nc(-c4ccncc4)cs3)nc12 do in these assays?
TrxR1 substrate: -10%[57.1 µM]; RORgamma inh: 13µM*; TrxR1 inh: 27%[57.1 µM]; VP16 counter: -14%; GALK inh: 3%; Coupling enz: 0

Results for Cc1onc(-c2ccccc2)c1C(=O)Oc1cccnc1 ?
TrxR1 substrate: 4%; RORgamma inh: 7.9µM*; TrxR1 inh: 8%; VP16 counter: -6%; GALK inh: -2%; Coupling enz: 2

What do the screens show for `O=C(O)c1cccc(CSc2nnc(COc3ccccc3)o2)c1`?
TrxR1 substrate: 4%[57.1 µM]; RORgamma inh: -31%; TrxR1 inh: 7%[57.1 µM]; VP16 counter: inconclusive; GALK inh: 0%; Coupling enz: 23

How did Nc1c(C(=O)NCc2ccco2)c2nc3ccccc3nc2n1CCc1ccc(F)cc1 do in these assays?
TrxR1 substrate: 77%; RORgamma inh: -19%; TrxR1 inh: inconclusive; VP16 counter: inconclusive; GALK inh: 2%; Coupling enz: -34*

How did CCOn1c(-n2nc(C)cc2C)nc2ccccc2c1=O do in these assays?
TrxR1 substrate: 4%[57.1 µM]; RORgamma inh: -35%; TrxR1 inh: -3%; VP16 counter: 6%; GALK inh: 0%; Coupling enz: 0

Results for CCOc1ccc(NS(=O)(=O)c2ccc(C(=O)N(C)CCc3ccc(OC)c(OC)c3)cc2)cc1 ?
TrxR1 substrate: -1%; RORgamma inh: inconclusive; TrxR1 inh: 6%; VP16 counter: 7.1µM*; GALK inh: -1%; Coupling enz: 1

What do the screens show for `c1ccc(N/N=C(\Cc2nc3ccccc3[nH]2)c2ccccc2)cc1`?
TrxR1 substrate: -9%; RORgamma inh: -16%[10 µM]; TrxR1 inh: -18%; VP16 counter: inconclusive; GALK inh: 0%; Coupling enz: 0

What do the screens show for `Cc1coc2c1C(=O)C(=O)c1c-2ccc2c1CCCC2(C)C`?
TrxR1 substrate: -5%[57.1 µM]; RORgamma inh: -31%; TrxR1 inh: inconclusive; VP16 counter: -10%; GALK inh: -2%; Coupling enz: -40*

Results for N#Cc1cccc(NC(=S)Nc2ccccc2)c1 ?
TrxR1 substrate: -4%; RORgamma inh: -31%; TrxR1 inh: 45µM*; VP16 counter: -9%; GALK inh: 2%; Coupling enz: 0

What do the screens show for `O=C(Nc1ccccc1C(=O)Nc1nnc(C(F)(F)F)s1)c1ccccc1Cl`?
TrxR1 substrate: 7%[11.4 µM]; RORgamma inh: inconclusive; TrxR1 inh: 8%[11.4 µM]; VP16 counter: 16µM*; GALK inh: -7%; Coupling enz: -11
